The source made the active and inactive calls. Unless noted, no rule for the calls is given here.

Test [1] in a line: compounds binding Alexa647 anti-His antibody – biochemical, small-molecule microarray, 635 nm fluorescence, artefact control for SMM control protein annotation, primary screen (AID 1128).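 Also: score merges feature fluorescence with signal-to-noise for each printed compound spot.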 The conditions noted are these: higher = more signal.
Test [2] relates to Human papillomavirus type 1a E7 protein (residues 1-88). Nature of the test: HPV1a E7 small-molecule binders, primary screen, biochemical, small-molecule microarray, residues 1-88, 635 nm (AID 1129). As to conditions: small-molecule microarray binding, fluorescence 635 nm; higher = more signal.
Test [3] concerns the target Focal adhesion kinase 1 (Homo sapiens) (UniProt Q05397). Nature of the test: PTK2 protein binding on printed compound slides – biochemical, small-molecule microarray, 635/667 nm fluorescence, BSA, DTT, primary screen (AID 1130).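 Also: composite of spot emission at 667 nm and signal to noise over triplicate slides.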 As to conditions: 635 nm fluorescence, higher = more signal.
The subject of test [4] is Fibrinogen (Alexa647-labelled). Nature of the test: Alexa647-fibrinogen binding to printed small molecules – biochemical, small-molecule microarray, 635/667 nm fluorescence, artefact control for SMM control-protein annotation, profiling panel (AID 1131).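 Also: z-score merges 667 nm fluorescence with per-spot signal-to-noise over triplicate slides.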 As to conditions: fibrinogen-A647 binding fluorescence, higher = more signal.
Test [5] addresses Follistatin (Homo sapiens) (UniProt P19883). Nature of the test: FST protein binding to printed compounds – biochemical, small-molecule microarray, 635/667 nm fluorescence, primary screen (AID 1132). As to conditions: 635 nm fluorescence, higher = more signal.
Test [6] has as its target Fibroblast growth factor 2 (Homo sapiens) (UniProt P09038). Nature of the test: basic fibroblast growth factor binding to printed compounds – biochemical, small-molecule microarray, 635/667 nm fluorescence, primary screen (AID 1133). As to conditions: FGF2, fluorescence 635/667, higher = more signal.
A short description of test [7]: JC-1 mitochondrial potential readout, lung cancer cells – cell-based, A549, JC-1 fluorescence, basal, 24 h, 100 nL, profiling panel (AID 1138).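 Also: A549 lung adenocarcinoma cells under basal conditions with no added stimulus; test concentration not given here.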 As to conditions: higher = more signal.
The subject of a further test is Lefty1. Nature of the test: Lefty1 protein binding to printed compounds – biochemical, small-molecule microarray, 635/667 nm fluorescence, primary screen (AID 1139). The conditions noted are these: fluorescence 635/667, higher = more signal.
Test [8] has as its system wheat germ agglutinin (Triticum aestivum), Alexa647-labelled. Nature of the test: Alexa647-WGA lectin binding to printed small molecules – biochemical, small-molecule microarray, 635/667 nm fluorescence, artefact control for SMM control-protein annotation, profiling panel (AID 1140).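 Also: score merges 667 nm feature emission with signal to noise over triplicate slides.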 The conditions noted are these: WGA-A647 binding, 635 nm fluorescence, higher = more signal.

Test [9] has as its target Luciferin 4-monooxygenase (Photinus pyralis) (UniProt P08659). Nature of the test: inhibition of purified Photinus pyralis luciferase – biochemical, luminescence, purified enzyme, 2006 set, primary screen (AID 1141).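 Also: cell-free assay with purified firefly luciferase at 100 ng per well in PBS; test concentration not given here.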 The conditions noted are these: purified firefly luciferase, SteadyGlo luminescence, 30 min; higher = more signal, called active from +8 up or from −8 down.
Test [10] relates to Wnt5a (protein binding on small-molecule microarray). Nature of the test: small molecules binding Wnt5a protein – biophysical, small-molecule microarray, 635/667 nm fluorescence, primary screen (AID 1142).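 Also: fluorescence read at 667 nm with signal to noise per printed feature.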 The conditions noted are these: 635 nm fluorescence, higher = more signal.
Test [11] in a line: ATP-based viability of Huh7 replicon cells – cell-based, CellTiter-Glo luminescence, basal, 48 h, cytotoxicity control for HCV replication inhibitor project, primary screen (AID 1143).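 Also: Huh7 hepatoma cells carrying a hepatitis C replication reporter with no stimulus; test concentration not given here.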 As to conditions: higher = more signal, called active from +8 up or from −8 down.
A short description of test [12]: basal CRE-LacZ reporter activity in PC12 – cell-based, unstimulated, primary screen (AID 1145). As to conditions: no forskolin, luminescence, 4.5 h, higher = more signal, called active from +8 up or from −8 down.
Test [13] in a line: forskolin-driven CRE-LacZ activity in PC12 – cell-based, CRE-LacZ reporter, forskolin-stimulated, primary screen (AID 1146).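 Also: PC12 cells with 6xCRE LacZ reporter stimulated by forskolin 10 µM; beta-galactosidase reporter signal reflecting CREB driven transcription.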 The conditions noted are these: luminescence, 4.5 h, higher = more signal, called active from +8 up or from −8 down.
Test [14] has as its target Streptavidin (Streptomyces avidinii) (UniProt P22629). Nature of the test: compounds binding control protein streptavidin – biophysical, small-molecule microarray, 635/667 nm fluorescence, artefact control for SMM compound annotation, primary screen (AID 1147).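 Also: signal reflects streptavidin binding to arrayed compounds as a control protein.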 The conditions noted are these: higher = more signal.
Test [15] is described as follows: probe aInhba binding on compound microarray – biochemical, small-molecule microarray, 635/667 nm fluorescence, primary screen (AID 1148).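 Also: score merges 667nm spot fluorescence with signal-to-noise for antibody binding to printed compounds.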 As to conditions: higher = more signal.
Test [16] has as its target Torsin-1A (Homo sapiens) (UniProt O14656). Nature of the test: TOR1A wild-type binding on microarray – cell lysate, small-molecule microarray, lysate, 635/667 nm, primary screen (AID 1149). The conditions noted are these: COS7 hTOR1A-WT lysate, 635 nm fluorescence, higher = more signal.
Test [17] has the same target. Nature of the test: torsin A mutant lysate binding on microarrays – cell lysate, small-molecule microarray, COS7 lysate, 635/667 nm fluorescence, primary screen (AID 1150).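 Also: score pools 667 nm emission and signal to noise measuring lysate protein binding.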 The conditions noted are these: COS7 hTOR1A mutant lysate, 635 nm fluorescence, higher = more signal.
Test [18] deals with Sonic hedgehog protein (Shh). Nature of the test: Sonic hedgehog microarray binding compounds – biochemical, small-molecule microarray, 635/667 nm fluorescence, primary screen (AID 1151).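 Also: Shh protein binding to compounds spotted on small-molecule microarray slides; score combines spot fluorescence intensity with signal-to-noise across triplicate slides.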 The conditions noted are these: 635 nm fluorescence, higher = more signal.
Test [19] can be described thus: Pseudomonas biofilm growth suppression – PAO1 strain, BacTiter-Glo luminescence, LB-PBS, primary screen (AID 1144). As to conditions: P. aeruginosa PAO1 biofilm, 12 h, higher = more signal.

Sequence of Torsin-1A (Homo sapiens) (O14656 whole entry, looked up): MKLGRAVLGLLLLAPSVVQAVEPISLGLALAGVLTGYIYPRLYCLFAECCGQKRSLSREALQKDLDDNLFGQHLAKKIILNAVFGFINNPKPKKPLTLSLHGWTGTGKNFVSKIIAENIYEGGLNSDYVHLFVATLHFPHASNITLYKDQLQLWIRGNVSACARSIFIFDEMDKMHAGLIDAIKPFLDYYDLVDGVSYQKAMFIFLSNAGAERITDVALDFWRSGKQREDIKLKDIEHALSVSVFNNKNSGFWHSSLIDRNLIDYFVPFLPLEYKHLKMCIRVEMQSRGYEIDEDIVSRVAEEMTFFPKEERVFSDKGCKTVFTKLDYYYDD
Sequence of Luciferin 4-monooxygenase (Photinus pyralis) (P08659 whole entry, looked up): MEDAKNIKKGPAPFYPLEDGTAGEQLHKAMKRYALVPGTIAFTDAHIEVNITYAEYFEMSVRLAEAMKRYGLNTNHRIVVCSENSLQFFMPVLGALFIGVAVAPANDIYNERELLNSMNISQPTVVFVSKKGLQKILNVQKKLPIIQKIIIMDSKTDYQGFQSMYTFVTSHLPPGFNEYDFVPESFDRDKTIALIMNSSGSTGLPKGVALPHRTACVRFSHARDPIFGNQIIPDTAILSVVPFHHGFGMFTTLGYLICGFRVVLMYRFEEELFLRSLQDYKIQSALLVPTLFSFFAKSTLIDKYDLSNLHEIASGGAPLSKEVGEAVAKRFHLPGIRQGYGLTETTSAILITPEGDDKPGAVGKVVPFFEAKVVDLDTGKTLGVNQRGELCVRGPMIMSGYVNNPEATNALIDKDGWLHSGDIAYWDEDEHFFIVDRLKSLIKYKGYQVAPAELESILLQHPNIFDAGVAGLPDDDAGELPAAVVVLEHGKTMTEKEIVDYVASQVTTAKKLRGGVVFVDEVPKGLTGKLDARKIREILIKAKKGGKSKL
Sequence of Streptavidin (Streptomyces avidinii) (P22629 whole entry, looked up): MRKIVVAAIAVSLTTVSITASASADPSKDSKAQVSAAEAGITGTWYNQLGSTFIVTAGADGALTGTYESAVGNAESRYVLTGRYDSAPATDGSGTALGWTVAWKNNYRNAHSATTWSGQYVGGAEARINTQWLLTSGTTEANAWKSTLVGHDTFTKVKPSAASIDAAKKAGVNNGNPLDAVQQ
Sequence of Focal adhesion kinase 1 (Homo sapiens) (Q05397 whole entry, looked up): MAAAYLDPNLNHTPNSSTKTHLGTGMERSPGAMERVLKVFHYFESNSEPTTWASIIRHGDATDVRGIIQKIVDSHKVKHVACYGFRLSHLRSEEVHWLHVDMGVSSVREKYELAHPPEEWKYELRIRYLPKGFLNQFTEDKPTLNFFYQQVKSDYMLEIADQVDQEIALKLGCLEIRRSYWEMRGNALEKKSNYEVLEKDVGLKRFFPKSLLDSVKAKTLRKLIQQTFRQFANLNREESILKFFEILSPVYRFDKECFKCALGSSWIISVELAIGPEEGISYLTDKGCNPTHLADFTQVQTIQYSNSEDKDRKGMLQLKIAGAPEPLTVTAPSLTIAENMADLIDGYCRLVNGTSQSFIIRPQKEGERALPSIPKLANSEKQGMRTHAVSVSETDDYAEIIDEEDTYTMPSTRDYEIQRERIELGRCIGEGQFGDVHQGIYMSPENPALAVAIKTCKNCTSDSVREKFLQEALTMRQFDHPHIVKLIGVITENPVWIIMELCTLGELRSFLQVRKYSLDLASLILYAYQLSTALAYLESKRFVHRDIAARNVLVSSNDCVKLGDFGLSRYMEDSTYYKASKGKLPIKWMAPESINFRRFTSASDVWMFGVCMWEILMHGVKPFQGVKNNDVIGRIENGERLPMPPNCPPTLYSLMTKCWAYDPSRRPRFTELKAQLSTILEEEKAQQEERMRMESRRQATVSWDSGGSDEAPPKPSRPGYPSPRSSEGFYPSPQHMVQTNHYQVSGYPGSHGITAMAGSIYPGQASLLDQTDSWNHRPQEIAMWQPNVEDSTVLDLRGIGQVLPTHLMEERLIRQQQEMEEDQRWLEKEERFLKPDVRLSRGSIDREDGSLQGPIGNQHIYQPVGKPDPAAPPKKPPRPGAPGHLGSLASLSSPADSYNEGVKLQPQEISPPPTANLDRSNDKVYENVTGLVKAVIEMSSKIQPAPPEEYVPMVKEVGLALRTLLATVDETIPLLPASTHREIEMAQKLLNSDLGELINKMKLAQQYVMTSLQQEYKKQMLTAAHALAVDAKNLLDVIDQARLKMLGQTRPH
Sequence of Fibroblast growth factor 2 (Homo sapiens) (P09038 whole entry, looked up): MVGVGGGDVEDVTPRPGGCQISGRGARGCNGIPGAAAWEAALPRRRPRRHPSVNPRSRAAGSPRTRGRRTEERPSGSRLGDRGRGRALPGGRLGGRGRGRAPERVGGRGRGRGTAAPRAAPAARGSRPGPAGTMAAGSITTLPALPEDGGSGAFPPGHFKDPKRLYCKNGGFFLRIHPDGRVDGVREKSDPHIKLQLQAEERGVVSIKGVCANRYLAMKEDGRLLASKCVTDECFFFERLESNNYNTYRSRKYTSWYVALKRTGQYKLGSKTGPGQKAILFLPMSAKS
Sequence of Follistatin (Homo sapiens) (P19883 whole entry, looked up): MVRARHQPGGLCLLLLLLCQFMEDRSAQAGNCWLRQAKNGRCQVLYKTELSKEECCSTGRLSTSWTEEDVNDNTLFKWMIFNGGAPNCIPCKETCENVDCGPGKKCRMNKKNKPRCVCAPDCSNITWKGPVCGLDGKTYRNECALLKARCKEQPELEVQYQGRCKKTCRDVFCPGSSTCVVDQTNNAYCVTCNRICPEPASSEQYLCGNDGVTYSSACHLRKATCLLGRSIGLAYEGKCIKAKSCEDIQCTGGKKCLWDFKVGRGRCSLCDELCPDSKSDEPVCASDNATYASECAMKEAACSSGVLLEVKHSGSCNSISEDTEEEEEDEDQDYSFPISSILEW

As to `COc1cccc([C@@H]2[C@@H](C)CC[C@H]3C(=O)N(C)[C@@H](C(C)C)C(=O)N23)c1`, the composite z-score in test [1] was 0.381; in test [2] it was 0.694; in test [3], 1.24; in [4] it was -0.0271; in test [5], 0.388; in test [6], 0.348. The composite z-score was 0.915 in the test on Lefty1; 0.168 in test [8]; 0.0537 in [10]; 0.398 in [14]; -0.0523 in test [15]; 0.798 in the test with Torsin-1A (Homo sapiens) [16]. Besides, the composite z-score is 0.101 with Torsin-1A (Homo sapiens) [17] and 0.39 in test [18]. The z-score in [7] is 1.68; in test [9], -1.56 (inactive); in test [11], -0.205 (inactive); in [12], 2.9 (inactive); in test [13] it was -0.762 (inactive).
`O=C1c2ccccc2[C@@]2(Cc3ccccc3N(CC(F)(F)F)C2=O)[C@H](c2ccc(CO)cc2)N1C1CCCCC1`: the composite z-score in [1] was -0.194; in [2], -0.07; in [3], -0.103; in test [4] it was -0.243; in [5], 1.06; in test [6] it was 1.06. Moreover, the composite z-score with Lefty1 was 0.531; in test [8] it was -0.643; in test [10], 0.327; in [14], -0.256; in test [15], 0.207; with Torsin-1A (Homo sapiens) [16] it was 0.17. Further, the figures for the composite z-score (with Torsin-1A (Homo sapiens) [17]; in [18]) were -0.309 and 0.522, respectively. Also, the z-score in test [7] is 0.835; in test [9] it was -0.637 (inactive); in test [11], -0.323 (inactive); in [19], 0.00188 (inactive); in test [12], -0.168 (inactive); in test [13], -0.838 (inactive).
Regarding `C=CC[C@@]1(C(=O)NCC(O)CO)N=C(c2ccc(OCCCO)cc2)O[C@@H]1c1ccccc1CN=[N+]=[N-]` (some centres undefined), the composite z-score is 1.55 in test [1]; 0.756 in [2]; 0.77 in test [3]; 0.198 in test [4]; 0.415 in [5]; -0.492 in test [6]. For the same molecule, the composite z-score was -0.548 in the test on Lefty1; 0.569 in test [8]; -0.233 in test [10]; 0.0285 in test [14]; 0.0705 in test [15]; 1.09 with Torsin-1A (Homo sapiens) [16]. In addition, the composite z-score with Torsin-1A (Homo sapiens) [17] is 2.13; in [18], -0.364. Further, the z-score in [7] was 1.37; in [9], -0.117 (inactive); in test [11], -1.74 (inactive); in [19], -0.427 (inactive); in test [12], -0.459 (inactive); in test [13], -0.783 (inactive).
With `O=C1C2C=CC(C(O)Cc3ccccc3)N(Nc3ccc([N+](=O)[O-])cc3)C2C(=O)N1c1ccccc1` (centres undefined), the composite z-score in test [1] was 1.46; in test [2], 1.01; in test [3], 0.331; in test [4] it was 0.405; in test [5], 0.252; in test [6] it was -0.165. The composite z-score in the test with Lefty1 is -0.0551; in [8] it was 0.245; in test [10], 0.331; in test [14], 0.355; in test [15] it was 0.46; with Torsin-1A (Homo sapiens) [16] it was 0.187. Moreover, the results for the composite z-score (with Torsin-1A (Homo sapiens) [17]; in test [18]) were 0.222 and -0.166, respectively. The z-score was -0.75 in test [7]; 1.36 (inactive) in [9]; -0.219 (inactive) in test [11]; -0.138 (inactive) in test [19]; -1.33 (inactive) in [12]; -0.0492 (inactive) in test [13].
Consider `C#CCCCON=C1C[C@@H](O)[C@@H](O)[C@@H]2[C@@H]3C(=O)N(Cc4ccc5c(c4)OCO5)C(=O)[C@@H]3CC[C@@H]12`, for which the composite z-score was 2.73 in test [1]; 0.226 in test [2]; -0.0967 in [3]; 0.903 in test [4]; 0.669 in test [5]; 0.0999 in test [6]. The composite z-score was 0.847 in the test with Lefty1; 1.14 in [8]; -0.323 in test [10]; 0.571 in test [14]; -0.0245 in [15]; -0.345 with Torsin-1A (Homo sapiens) [16]. Besides, the composite z-score in the test with Torsin-1A (Homo sapiens) [17] was -0.151; in [18] it was 0.9. In addition, the z-score in test [7] is 0.505; in [9] it was 0.76 (inactive); in test [11], -0.209 (inactive); in test [19], 1.86 (inactive); in test [12], -0.56 (inactive); in [13], -0.157 (inactive).

For the origin of these results see PubChem BioAssay.
